Laboratory results taken from PubChem BioAssay (EPA / NIEHS).
Inconclusive results are not listed. The source made the active and inactive calls. How the source made its calls: active means hit-call score of the fitted dose curve at least 0.9, where 1 is the maximum; inconclusive means response in the unintended direction; inactive means score below 0.9.

Key:
[1] = molecular target: human Phosphodiesterase 4A1 (PDE4A1), PDE4A (gene 5141) (UniProt P27815); assay: NVS_ENZ_hPDE4A1: NovaScreen (NVS) Enzymatic Assay for human Phosphodiesterase 4A1 (PDE4A1) (AID 2283191)
Sequence of human Phosphodiesterase 4A1 (PDE4A1), PDE4A (gene 5141) (P27815 whole entry, looked up): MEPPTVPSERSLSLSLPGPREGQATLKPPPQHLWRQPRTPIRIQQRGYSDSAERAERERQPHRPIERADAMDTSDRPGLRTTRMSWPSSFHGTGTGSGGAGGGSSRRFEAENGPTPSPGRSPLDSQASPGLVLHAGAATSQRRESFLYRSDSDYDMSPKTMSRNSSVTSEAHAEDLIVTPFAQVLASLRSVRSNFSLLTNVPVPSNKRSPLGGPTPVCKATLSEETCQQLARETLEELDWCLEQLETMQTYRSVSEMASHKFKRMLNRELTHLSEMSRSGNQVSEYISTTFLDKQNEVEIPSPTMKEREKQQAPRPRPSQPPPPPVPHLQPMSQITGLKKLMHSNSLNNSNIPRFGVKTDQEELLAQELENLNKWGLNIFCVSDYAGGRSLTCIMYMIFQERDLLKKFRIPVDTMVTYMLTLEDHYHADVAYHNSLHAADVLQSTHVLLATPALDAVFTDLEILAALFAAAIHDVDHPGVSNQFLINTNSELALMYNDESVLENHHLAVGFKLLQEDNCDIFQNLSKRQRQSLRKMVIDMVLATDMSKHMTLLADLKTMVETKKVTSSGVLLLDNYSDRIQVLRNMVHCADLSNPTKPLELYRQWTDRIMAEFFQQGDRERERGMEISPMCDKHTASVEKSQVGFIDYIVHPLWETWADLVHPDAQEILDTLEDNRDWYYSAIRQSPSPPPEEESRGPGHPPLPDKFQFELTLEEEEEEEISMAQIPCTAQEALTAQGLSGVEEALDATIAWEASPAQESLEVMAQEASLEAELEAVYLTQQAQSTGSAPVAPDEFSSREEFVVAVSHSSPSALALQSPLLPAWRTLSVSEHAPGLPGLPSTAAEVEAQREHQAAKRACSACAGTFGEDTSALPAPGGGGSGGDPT
Outline: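 Fluorescent substrate turnover by recombinant PDE4A1 read after 1 h by mobility-shift separation. Primary duplicate screen at 25 uM; hits retested in concentration series with a 50 uM maximum, relative to DMSO.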

[2] = molecular target: human Phosphodiesterase 10 (PDE10), PDE10A (gene 10846) (UniProt Q9Y233); assay: NVS_ENZ_hPDE10: NovaScreen (NVS) Enzymatic Assay for human Phosphodiesterase 10 (PDE10) (AID 2283195)
Outline: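 Biochemical single-readout PDE10A assay, cell-free, extracted protein. Compounds first screened at 25 uM in duplicate, hits then titrated to 50 uM max. Activity measured after 1 h; loss-of-signal fitted against DMSO negative control.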

[3] = molecular target: human Matrix Metalloproteinase-2 (MMP2), MMP2 (gene 4313) (UniProt P08253); assay: NVS_ENZ_hMMP2: NovaScreen (NVS) Enzymatic Assay for human Matrix Metalloproteinase-2 (MMP2) (AID 2283184)
Sequence of human Matrix Metalloproteinase-2 (MMP2), MMP2 (gene 4313) (P08253 whole entry, looked up): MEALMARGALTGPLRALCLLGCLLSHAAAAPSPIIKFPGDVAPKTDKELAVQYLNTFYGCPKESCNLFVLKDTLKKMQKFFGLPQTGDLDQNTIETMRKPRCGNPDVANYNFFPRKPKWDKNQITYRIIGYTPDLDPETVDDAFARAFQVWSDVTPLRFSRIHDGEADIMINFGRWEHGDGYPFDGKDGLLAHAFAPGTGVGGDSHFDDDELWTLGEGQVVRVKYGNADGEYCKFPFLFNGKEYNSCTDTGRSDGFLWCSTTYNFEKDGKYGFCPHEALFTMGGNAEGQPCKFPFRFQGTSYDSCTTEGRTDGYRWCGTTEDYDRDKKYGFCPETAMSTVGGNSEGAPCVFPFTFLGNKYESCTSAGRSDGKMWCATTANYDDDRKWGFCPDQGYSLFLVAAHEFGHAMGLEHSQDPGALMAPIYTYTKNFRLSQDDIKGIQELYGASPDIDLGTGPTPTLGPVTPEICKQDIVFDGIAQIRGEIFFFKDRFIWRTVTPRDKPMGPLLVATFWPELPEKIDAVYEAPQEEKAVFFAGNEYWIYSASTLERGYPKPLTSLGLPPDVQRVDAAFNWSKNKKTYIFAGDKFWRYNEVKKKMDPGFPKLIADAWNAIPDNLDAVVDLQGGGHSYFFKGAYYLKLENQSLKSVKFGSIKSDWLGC
Outline: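 Compounds first screened in duplicate at a single 25 uM, with actives followed up in concentration series. Recombinant human MMP2 cleaves a fluorogenic substrate; fluorescence taken at 1 h, inhibition fitted relative to DMSO.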

[4] = molecular target: human Phosphodiesterase 5 (PDE5), PDE5A (gene 8654) (UniProt O76074); assay: NVS_ENZ_hPDE5: NovaScreen (NVS) Enzymatic Assay for human Phosphodiesterase 5 (PDE5) (AID 2283194)
Outline: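 Screening began in duplicate at 25 uM, with actives taken into concentration-response. Enzyme activity of recombinant PDE5 toward its substrate was measured at 1 h by fluorescence mobility-shift detection, relative to DMSO controls.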

[5] = molecular target: human Protein Phosphatase, Mg2+/Mn2+ Dependent 1A (PPM1A), PPM1A (gene 5494) (UniProt P35813); assay: NVS_ENZ_hPPM1A: NovaScreen (NVS) Enzymatic Assay for human Protein Phosphatase, Mg2+/Mn2+ Dependent 1A (PPM1A) (AID 2283198)
Sequence of human Protein Phosphatase, Mg2+/Mn2+ Dependent 1A (PPM1A), PPM1A (gene 5494) (P35813 whole entry, looked up): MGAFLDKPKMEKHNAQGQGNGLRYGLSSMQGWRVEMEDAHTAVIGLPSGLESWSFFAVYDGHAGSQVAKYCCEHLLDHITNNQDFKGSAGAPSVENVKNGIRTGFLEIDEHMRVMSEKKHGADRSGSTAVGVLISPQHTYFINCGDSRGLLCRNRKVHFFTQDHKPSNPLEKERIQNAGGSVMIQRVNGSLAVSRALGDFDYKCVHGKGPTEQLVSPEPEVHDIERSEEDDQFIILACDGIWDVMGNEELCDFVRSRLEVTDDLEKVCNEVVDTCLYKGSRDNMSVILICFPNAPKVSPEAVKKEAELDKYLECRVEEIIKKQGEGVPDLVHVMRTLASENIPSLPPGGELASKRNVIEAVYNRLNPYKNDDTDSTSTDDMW
Outline: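 Primary screen in duplicate at 25 uM, with actives then titrated to a maximum of 50 uM. Recombinant PPM1A dephosphorylation of fluorescent substrate measured at 1 h, with substrate and product separated by mobility shift; inhibition fitted against DMSO.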

[6] = molecular target: human Mitogen- and Stress-activated Protein Kinase-1 (Msk1), RPS6KA5 (gene 9252) (UniProt O75582); assay: NVS_ENZ_hMsk1: NovaScreen (NVS) Enzymatic Assay for human Mitogen- and Stress-activated Protein Kinase-1 (Msk1) (AID 2283187)
Sequence of human Mitogen- and Stress-activated Protein Kinase-1 (Msk1), RPS6KA5 (gene 9252) (O75582 whole entry, looked up): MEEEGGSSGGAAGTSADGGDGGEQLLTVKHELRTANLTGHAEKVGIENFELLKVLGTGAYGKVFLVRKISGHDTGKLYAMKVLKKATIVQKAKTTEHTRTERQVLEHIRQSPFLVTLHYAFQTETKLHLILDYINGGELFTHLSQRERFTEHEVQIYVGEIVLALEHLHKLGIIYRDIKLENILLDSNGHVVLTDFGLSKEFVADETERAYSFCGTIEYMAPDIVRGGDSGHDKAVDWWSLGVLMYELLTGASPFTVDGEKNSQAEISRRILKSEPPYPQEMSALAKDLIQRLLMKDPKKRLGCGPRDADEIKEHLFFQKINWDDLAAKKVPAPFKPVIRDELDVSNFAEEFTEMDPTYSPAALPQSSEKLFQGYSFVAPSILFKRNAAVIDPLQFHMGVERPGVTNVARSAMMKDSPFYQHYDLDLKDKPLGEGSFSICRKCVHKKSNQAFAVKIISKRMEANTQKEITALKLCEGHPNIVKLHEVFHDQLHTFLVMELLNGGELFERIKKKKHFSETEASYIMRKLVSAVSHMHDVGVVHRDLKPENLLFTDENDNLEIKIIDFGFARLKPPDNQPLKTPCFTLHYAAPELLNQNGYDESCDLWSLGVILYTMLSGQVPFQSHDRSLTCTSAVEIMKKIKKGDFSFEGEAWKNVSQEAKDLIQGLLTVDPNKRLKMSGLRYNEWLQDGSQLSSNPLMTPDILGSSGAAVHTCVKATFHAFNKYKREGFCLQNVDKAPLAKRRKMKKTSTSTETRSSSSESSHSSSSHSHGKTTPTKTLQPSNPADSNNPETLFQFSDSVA
Outline: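 Chemicals first run in duplicate at 25 uM, with actives followed up in singleton concentration series to 50 uM maximum. Enzyme activity came from substrate/product mobility-shift separation with fluorescence detection after 1 h incubation of the recombinant protein.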

[7] = molecular target: cAMP-dependent protein kinase catalytic subunit alpha (Homo sapiens) (UniProt P17612); assay: NVS_ENZ_hPKA: NovaScreen (NVS) Enzymatic Assay for human Protein Kinase A (PKA) (AID 2283192)
Outline: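 Cell-free kinase activity read by fluorescence after mobility-shift separation of substrate and product, 1 h post-dosing. Single-concentration duplicate screen (25 uM) preceded singleton concentration series (top 50 uM); loss of signal versus DMSO.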

[8] = molecular target: human Matrix Metalloproteinase-3 (MMP3), MMP3 (gene 4314) (UniProt P08254); assay: NVS_ENZ_hMMP3: NovaScreen (NVS) Enzymatic Assay for human Matrix Metalloproteinase-3 (MMP3) (AID 2283185)
Sequence of human Matrix Metalloproteinase-3 (MMP3), MMP3 (gene 4314) (P08254 whole entry, looked up): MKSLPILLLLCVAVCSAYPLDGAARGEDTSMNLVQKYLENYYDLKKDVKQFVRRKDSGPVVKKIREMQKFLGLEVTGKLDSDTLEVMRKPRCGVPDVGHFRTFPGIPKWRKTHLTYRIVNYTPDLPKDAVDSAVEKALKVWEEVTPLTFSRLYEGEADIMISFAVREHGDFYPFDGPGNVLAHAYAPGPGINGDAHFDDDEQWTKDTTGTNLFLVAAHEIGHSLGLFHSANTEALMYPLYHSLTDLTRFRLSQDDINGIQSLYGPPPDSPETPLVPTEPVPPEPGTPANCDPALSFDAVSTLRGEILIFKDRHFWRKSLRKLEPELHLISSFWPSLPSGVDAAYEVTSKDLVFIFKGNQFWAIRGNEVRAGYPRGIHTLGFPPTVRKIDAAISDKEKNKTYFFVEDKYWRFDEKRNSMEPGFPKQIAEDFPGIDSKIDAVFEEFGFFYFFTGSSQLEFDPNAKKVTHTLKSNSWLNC
Outline: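 Fluorescent substrate turnover by recombinant MMP3 read after 1 h, signal loss scored against DMSO. Compounds first run in duplicate at 25 uM single dose, then actives confirmed by concentration series.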

[9] = molecular target: Serine/threonine-protein phosphatase PP1-alpha catalytic subunit (Homo sapiens) (UniProt P62136); assay: NVS_ENZ_hPPP1CA: NovaScreen (NVS) Enzymatic Assay for human Protein Phosphatase 1 Aatalytic subunit Alpha (PPP1CA) (AID 2283200)
Sequence of Serine/threonine-protein phosphatase PP1-alpha catalytic subunit (Homo sapiens) (P62136 whole entry, looked up): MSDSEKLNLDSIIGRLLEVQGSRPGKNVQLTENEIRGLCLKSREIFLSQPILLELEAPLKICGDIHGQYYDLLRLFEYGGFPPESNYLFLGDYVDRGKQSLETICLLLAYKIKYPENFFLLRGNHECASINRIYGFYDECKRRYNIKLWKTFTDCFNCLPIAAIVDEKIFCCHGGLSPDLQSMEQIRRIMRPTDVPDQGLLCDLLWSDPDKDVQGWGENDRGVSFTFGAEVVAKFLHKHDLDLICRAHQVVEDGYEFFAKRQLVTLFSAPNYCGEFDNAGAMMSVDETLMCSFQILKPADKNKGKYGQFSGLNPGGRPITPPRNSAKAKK
Outline: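 Chemicals were first screened in duplicate at 25 uM, and those passing threshold (e.g. 30% inhibition) were run as concentration series to 50 uM. Cell-free recombinant protein, 1.33 h read, fluorescent substrate/product mobility-shift detection, normalised to DMSO.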

[10] = molecular target: human Phosphoinositide 3-kinase alpha (PI3Ka), PIK3CA (gene 5290) (UniProt P42336); assay: NVS_ENZ_hPI3Ka: NovaScreen (NVS) Enzymatic Assay for human Phosphoinositide 3-kinase alpha (PI3Ka) (AID 2283196)
Sequence of human Phosphoinositide 3-kinase alpha (PI3Ka), PIK3CA (gene 5290) (P42336 whole entry, looked up): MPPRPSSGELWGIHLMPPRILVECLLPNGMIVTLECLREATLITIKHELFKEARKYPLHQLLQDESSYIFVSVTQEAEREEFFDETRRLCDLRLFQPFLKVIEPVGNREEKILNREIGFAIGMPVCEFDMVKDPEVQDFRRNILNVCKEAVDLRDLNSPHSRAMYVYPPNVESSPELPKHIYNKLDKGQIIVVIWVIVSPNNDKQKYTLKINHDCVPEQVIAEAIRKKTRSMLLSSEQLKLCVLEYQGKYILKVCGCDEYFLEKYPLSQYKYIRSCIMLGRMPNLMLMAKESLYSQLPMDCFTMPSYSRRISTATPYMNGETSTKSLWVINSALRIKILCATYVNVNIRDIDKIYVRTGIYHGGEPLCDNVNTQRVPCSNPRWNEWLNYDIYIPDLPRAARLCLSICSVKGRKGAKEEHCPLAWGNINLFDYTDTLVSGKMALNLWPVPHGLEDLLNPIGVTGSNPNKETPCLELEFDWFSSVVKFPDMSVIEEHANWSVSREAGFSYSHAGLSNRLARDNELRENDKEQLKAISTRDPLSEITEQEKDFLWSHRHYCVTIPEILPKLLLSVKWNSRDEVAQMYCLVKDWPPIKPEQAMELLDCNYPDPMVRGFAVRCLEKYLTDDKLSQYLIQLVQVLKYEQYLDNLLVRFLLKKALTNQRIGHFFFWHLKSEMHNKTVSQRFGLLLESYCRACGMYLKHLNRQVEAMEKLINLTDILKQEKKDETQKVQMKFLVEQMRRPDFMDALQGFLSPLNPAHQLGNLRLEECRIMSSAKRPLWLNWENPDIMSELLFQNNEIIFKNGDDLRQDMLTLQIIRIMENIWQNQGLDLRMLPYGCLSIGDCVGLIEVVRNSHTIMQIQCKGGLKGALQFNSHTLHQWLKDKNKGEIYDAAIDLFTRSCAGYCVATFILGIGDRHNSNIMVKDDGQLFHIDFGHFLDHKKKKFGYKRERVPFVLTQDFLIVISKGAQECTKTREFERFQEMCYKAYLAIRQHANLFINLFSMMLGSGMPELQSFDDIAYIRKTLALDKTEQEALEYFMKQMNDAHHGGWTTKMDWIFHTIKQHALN
Outline: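 Enzyme activity as fluorescence after mobility-shift separation of substrate and product, 1 h reaction, recombinant human PI3Kα; concentration-response to 50 uM max for chemicals passing a 25 uM duplicate screen.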

## CNCc1cc(F)ccc1Oc1ccc(Cl)c(Cl)c1
[1]
  outcome: inactive
[2]
  outcome: inactive

## COCCOC[C@H](CC1(C(=O)NC2CCC(C(=O)O)CC2)CCCC1)C(=O)Oc1ccc2c(c1)CCC2 (some centres undefined)
[3]
  AC50: 19.8 µM (active)

## Cc1cc(NC(=O)C(=O)O)cc(C)c1Oc1ccc(O)c2c1CCC2
[4]
  AC50: 8.94 µM (active)
[5]
  outcome: inactive

## Cc1cccc(C)c1O
[4]
  outcome: inactive

## CC(C)(C)c1cc(O)c(C(C)(C)C)cc1O
[5]
  outcome: inactive

## O=C(N[C@@H](Cc1ccccc1)[C@@H](O)C(=O)N1C[C@@H](O)[C@@H](O)C1)c1cc2cc(Cl)ccc2[nH]1
[1]
  outcome: inactive
[4]
  outcome: inactive

## CC1=C(/C=C/C(C)=C/C=C/C(C)=C/CO)C(C)(C)CCC1
[6]
  outcome: inactive
[1]
  outcome: inactive
[4]
  outcome: inactive

## Cc1ccc2ncccc2c1
[3]
  outcome: inactive

## O=c1[nH]cc(F)c(=O)[nH]1
[4]
  outcome: inactive
[5]
  outcome: inactive

## CC=Cc1ccc(O)c(OC)c1
[4]
  outcome: inactive

## NCCO
[6]
  outcome: inactive
[7]
  outcome: inactive

## CN1CCN(Cc2cc(-c3ccc4[nH]c(=O)oc4c3)co2)[C@@H](c2ccc(F)cc2)C1
[8]
  outcome: inactive

## Cc1c(C(=O)O)c(O)cc2c1C(=O)c1c(O)c([C@@H]3O[C@H](CO)[C@@H](O)[C@H](O)[C@H]3O)c(O)c(O)c1C2=O
[1]
  outcome: inactive

## CC1(C)NC(=O)NC1=O
[9]
  outcome: inactive

## C[Si]1(C)O[Si](C)(C)O[Si](C)(C)O[Si](C)(C)O1
[3]
  outcome: inactive
[8]
  outcome: inactive

## Nc1ccc2c(c1)C(=O)c1ccccc1C2=O
[8]
  AC50: 31.6 µM (active)
[9]
  outcome: inactive

## COc1cc(-c2nc(NC(=O)c3cc4cc(C)cc(C)c4n3CC(=O)O)sc2CCC2CCCCC2)c(OC)cc1Cl
[9]
  AC50: 1.42 µM (active)

## Cc1nc(C)nc(N2C[C@@H](C)N(c3ccnc([C@@H](C)O)n3)[C@@H](C)C2)n1
[3]
  AC50: 7.26 µM (active)

## NCC1(Cc2noc(=O)[nH]2)CCCCC1
[8]
  outcome: inactive
[2]
  outcome: inactive

## CCc1c(C(=O)NN2CCCCC2)nn(-c2ccc(Cl)cc2Cl)c1-c1ccc(Br)cc1
[6]
  outcome: inactive
[4]
  outcome: inactive
[10]
  outcome: inactive

## Cc1cc(=O)[nH]c(=S)[nH]1
[5]
  outcome: inactive

## CC(C)c1ccc(C(=O)N=C(N)N)cc1S(C)(=O)=O
[10]
  outcome: inactive

## Cc1nc(-c2ccc3c(c2)CCN(CCC2CCC(NC(=O)/C=C/c4ccc(F)cc4)CC2)CC3)no1 (centres undefined)
[3]
  AC50: 13.7 µM (active)
[8]
  AC50: 16.6 µM (active)
[4]
  outcome: inactive
[2]
  AC50: 3.71 µM (active)
[10]
  outcome: inactive

## CCCCc1ccc2c(n1)[C@@H](c1ccc(OC)cc1C[C@H](C)C(=O)O)[C@H](C(=O)O)[C@H]2c1ccc2c(c1)OCO2
[8]
  AC50: 38.6 µM (active)

## Oc1ccc2c(c1)OC[C@@H](N1CCC(O)(c3ccc(F)cc3)CC1)[C@H]2O
[5]
  outcome: inactive

## Cc1ccc(C)c(C)c1
[4]
  outcome: inactive

## FC(F)(F)C(F)(F)C(F)(F)C(F)(F)C(F)(F)C(F)(F)CCI
[6]
  outcome: inactive
[7]
  outcome: inactive
[4]
  AC50: 19.7 µM (active)
[9]
  outcome: inactive

## Nc1ccccc1N
[4]
  AC50: 18.1 µM (active)

## CNC(=O)[C@H]1O[C@@H](n2cnc3c(NCc4cc(Cl)ccc4OCc4cc(C)no4)ncnc32)[C@H](O)[C@@H]1N
[8]
  outcome: inactive
[7]
  outcome: inactive
[4]
  outcome: inactive

## CCCc1cc(=O)[nH]c(=S)[nH]1
[3]
  outcome: inactive

## CC(=O)Oc1ccccc1C(=O)O
[1]
  outcome: inactive
[4]
  outcome: inactive

## CCCCCCC(=O)OCC
[5]
  outcome: inactive

## COc1cc(S(=O)(=O)O)c(C)cc1N=Nc1c(O)ccc2cc(S(=O)(=O)O)ccc12
[8]
  AC50: 19.2 µM (active)

## CCOC(=O)C(C)(C)Oc1ccc(Cl)cc1
[2]
  outcome: inactive
[10]
  outcome: inactive

## CN[C@H]1CC[C@@H](c2ccc(Cl)c(Cl)c2)c2ccc(S(N)(=O)=O)cc21
[8]
  outcome: inactive
[5]
  outcome: inactive

## CCCCN(CCCC)CCCC
[9]
  outcome: inactive

## O=C(OCCCCCOC(=O)c1ccccc1)c1ccccc1
[7]
  outcome: inactive
[5]
  outcome: inactive
[9]
  outcome: inactive

## COc1cc(C=O)ccc1O
[8]
  AC50: 3.71 µM (active)
